Data from PubChem BioAssay (NCATS).
Several values for one entry are separate records, joined by “and”; a condition that tells them apart may be missing. Equal values may be shown once. Inconclusive results are not listed. A call without a number means that no potency is given here. Values without a mark were called inactive. Activity calls are given as the source filed them. The call rests on the fitted dose curve; in most records, active means well fitted curve in the direction sought with a large enough effect; inconclusive means small, poorly fitted or top-dose-only effect, or another doubt; inactive means no such curve, though single readings can be large; an effect the other way counts as inactive or inconclusive.

Legend:
KB-3-1 = assay: Cytotoxic Profiling of Annotated Libraries Using Quantitative High-Throughput Screening (AID 1296008); details: Five cell lines viability, CellTiter-Glo ATP luminescence, 48-72 h; max response: active compounds read low; further: nearly all actives have a fitted effect of over 60% in size
In short: (§1)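 Compounds were pin-transferred onto cells and incubated 48 or 72 hr at 37 degree Celsius, 95% humidity. CellTiter-Glo was added, plates sat 10 min at room temperature, then ATP-coupled luminescence was imaged as the viability read-out.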

NIH3T3 [1] = assay: as above; details: Five cell lines viability, CellTiter-Glo ATP luminescence, 48-72 h; max response: active compounds read low
In short: as §1

HEK293T [2] = assay: qHTS assay to identify novel small-molecules to repurpose for Merkel cell carcinoma treatment (AID 1296009); details: MCC and control cell lines, CellTiter-Glo viability, 72 h; series mostly up to 44.8 µM; further: nearly all actives have a fitted effect of over 60% in size
In short: (§2)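 Cells exposed to NPC (8-point) and MIPE (11-point) compound dilutions for 72 hr at 37 degree celsius; viability read by CellTiter-Glo luminescence, normalized to no-cell and DMSO in-plate controls.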

C33A = assay: Primary qHTS to identify gynecologic anti-cancer compounds using libraries of approved drugs and bioactive compounds (AID 1345084); details: Gynecologic cancer cell panel viability, ATPlite luminescence, 48 h; series mostly up to 57.5 µM; further: nearly all actives have a fitted effect of over 55% in size
In short: (§3)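 ATP-based viability (ATPlite), 1,000 cells/well, 16 h pre-incubation, 48 h compound at 37 C, 5% CO2, 15 min RT before read.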

CAOV3 = assay: as above; details: Gynecologic cancer cell panel viability, ATPlite luminescence, 48 h; series mostly up to 57.5 µM
In short: as §3

CASKI = assay: as above; details: Gynecologic cancer cell panel viability, ATPlite luminescence, 48 h; series mostly up to 57.5 µM
In short: as §3

Es-2 = assay: as above; details: Gynecologic cancer cell panel viability, ATPlite luminescence, 48 h; series mostly up to 57.5 µM
In short: as §3

HeLa = assay: as above; details: Gynecologic cancer cell panel viability, ATPlite luminescence, 48 h; series mostly up to 57.5 µM
In short: as §3

Hek293T [3] = assay: as above; details: Gynecologic cancer cell panel viability, ATPlite luminescence, 48 h, control line for the selectivity index; series mostly up to 57.5 µM
In short: as §3

JEG-3 = assay: as above; details: Gynecologic cancer cell panel viability, ATPlite luminescence, 48 h; series mostly up to 57.5 µM
In short: as §3

OV90 = assay: as above; details: Gynecologic cancer cell panel viability, ATPlite luminescence, 48 h; series mostly up to 57.5 µM
In short: as §3

PA-1 = assay: as above; details: Gynecologic cancer cell panel viability, ATPlite luminescence, 48 h; series mostly up to 57.5 µM
In short: as §3

NIH3T3 [4] = assay: qHTS assay to identify novel small-molecules to repurpose for Merkel cell carcinoma treatment (AID 1296009); details: MCC and control cell lines, CellTiter-Glo viability, 72 h; at 44.8 µM (top of the series) unless noted; further: nearly all actives have a fitted effect of over 60% in size
In short: as §2
Potency means the concentration at half of the fitted maximal effect.

In the case of `O=C1NC(Cc2ccc(O)cc2)C(=O)N2CCCC12` (stereo not given), the max response (KB-3-1) was 8.78%, the max response (NIH3T3 [1]) was -0.188% and the Potency (HEK293T [2]) was “inactive”. The Potency (C33A) was “inactive”, the Potency (CAOV3) was “inactive” and the Potency (CASKI) was “inactive”. The Potency (Es-2) was “inactive”, the Potency (HeLa) was “inactive” and the Potency (Hek293T [3]) was “inactive”. For the same compound, the Potency (JEG-3) was “inactive”, the Potency (OV90) was “inactive” and the Potency (PA-1) was “inactive”.
In the case of `OC[C@H]1O[C@@H](n2cnc3c(NCc4ccc(O)cc4)ncnc32)[C@H](O)[C@@H]1O`, the max response (KB-3-1) was -13.6%, the outcome (NIH3T3 [1]) was “inactive” and the Potency (HEK293T [2]) was “inactive”. The outcome (NIH3T3 [4]) was “inactive”, the Potency (CAOV3) was “inactive” and the Potency (Es-2) was “inactive”. For the same compound, the Potency (Hek293T [3]) was “inactive”, the Potency (OV90) was “inactive” and the Potency (PA-1) was “inactive”.
For `COC(=O)C1(Cc2ccc(O)cc2)OC(=O)C(OC)=C1c1ccc(O)cc1` (stereo not given), the outcome (KB-3-1) was “inactive”, the outcome (NIH3T3 [1]) was “inactive” and the Potency (HEK293T [2]) was “inactive”. The Potency (C33A) was “inactive”, the Potency (CAOV3) was “inactive” and the Potency (CASKI) was “inactive”. For the same compound, the Potency (Es-2) was “inactive”, the Potency (HeLa) was “inactive” and the Potency (Hek293T [3]) was “inactive”. The Potency (JEG-3) was “inactive”, the Potency (OV90) was “inactive” and the Potency (PA-1) was “inactive”.
`COc1ccc(C)c2sc(NC(=O)c3ccncc3)nc12` was tested, and the outcome (KB-3-1) was “inactive”, the max response (NIH3T3 [1]) was 2.46% and the Potency (HEK293T [2]) was “inactive”. The Potency (C33A) was “inactive”, the Potency (CAOV3) was “inactive” and the Potency (CASKI) was “inactive”. For the same compound, the Potency (Es-2) was “inactive”, the Potency (HeLa) was “inactive” and the Potency (Hek293T [3]) was “inactive”. For the same compound, the Potency (JEG-3) was “inactive”, the Potency (OV90) was “inactive” and the Potency (PA-1) was “inactive”.
`C=CC(C)(O)CC/C=C(\C)C(=O)OCC1OC(OC2CCC3(C)C(CCC4(C)C3CC=C3C5CC(C)(C)C(O)CC5(C(=O)O)CCC34C)C2(C)C)C(O)C(OC2OC(CO)C(O)C(OC3OC(CO)C(O)C(OC4OC(COC5OC(CO)C(O)C(O)C5O)C(O)C(O)C4O)C3O)C2O)C1O` (stereo not given) was tested, and the outcome (KB-3-1) was “inactive”, the outcome (NIH3T3 [1]) was “inactive” and the outcome (HEK293T [2]) was “inactive [at 9.27 µM]”. For the same compound, the outcome (NIH3T3 [4]) was “inactive [at 9.27 µM]”, the activity change, negative = cytotoxicity (C33A) was 4.36% [at 6.55 µM] and the activity change, negative = cytotoxicity (CASKI) was 11.9% [at 6.55 µM]. The activity change, negative = cytotoxicity (Es-2) was 0.769% [at 6.55 µM], the activity change, negative = cytotoxicity (HeLa) was 3.26% [at 6.55 µM] and the activity change, negative = cytotoxicity (Hek293T [3]) was 3.14% [at 6.55 µM]. It also gave an activity change, negative = cytotoxicity (JEG-3) of 7.76% [at 6.55 µM], an activity change, negative = cytotoxicity (OV90) of 12.5% [at 6.55 µM] and an activity change, negative = cytotoxicity (PA-1) of 15.1% [at 6.55 µM].
With `OCC1OC(Oc2cc(O)c3c(c2)OC(c2ccc(O)cc2)C(O)C3)C(O)C1O` (stereo not given) the max response (KB-3-1) was 9.04%, the max response (NIH3T3 [1]) was 2.06% and the Potency (HEK293T [2]) was “inactive”. The Potency (C33A) was “inactive”, the Potency (CAOV3) was “inactive” and the Potency (CASKI) was “inactive”. The Potency (Es-2) was “inactive”, the Potency (HeLa) was “inactive” and the Potency (Hek293T [3]) was “inactive”. For the same compound, the Potency (JEG-3) was “inactive”, the Potency (OV90) was “inactive” and the Potency (PA-1) was “inactive”.
In the case of `O=C(CCO[C@@H]1O[C@H](CO)[C@@H](O)[C@H](O)[C@H]1O)c1ccc(O)cc1`, the outcome (KB-3-1) was “inactive”, the max response (NIH3T3 [1]) was -1.69% and the Potency (HEK293T [2]) was “inactive”. For the same compound, the Potency (C33A) was “inactive”, the Potency (CAOV3) was “inactive” and the Potency (CASKI) was “inactive”. The Potency (Es-2) was “inactive”, the Potency (HeLa) was “inactive” and the Potency (Hek293T [3]) was “inactive”. The Potency (JEG-3) was “inactive”, the Potency (OV90) was “inactive” and the Potency (PA-1) was “inactive”.
`C=C1C(=O)O[C@H]2[C@H]1[C@@H](OC(=O)C(C)CO)C[C@@]1(C)[C@H](O)CCC(=O)[C@H]21` (stereo not given in full) was tested, and the outcome (KB-3-1) was “inactive”, the max response (NIH3T3 [1]) was -0.0339% and the Potency (HEK293T [2]) was “inactive”. For the same compound, the Potency (C33A) was “inactive”, the Potency (CAOV3) was “inactive” and the Potency (CASKI) was “inactive”. The Potency (Es-2) was “inactive”, the Potency (HeLa) was “inactive” and the Potency (Hek293T [3]) was “inactive”. For the same compound, the Potency (JEG-3) was “inactive”, the Potency (OV90) was “inactive” and the Potency (PA-1) was “inactive”.
For `C=CC(C)(O)CO[C@@H]1O[C@H](CO)[C@@H](O)[C@H](O)[C@H]1O` (stereo not given in full), the max response (KB-3-1) was 1.27%, the max response (NIH3T3 [1]) was -4.31% and the Potency (HEK293T [2]) was “inactive”. For the same compound, the Potency (C33A) was “inactive”, the Potency (CAOV3) was “inactive” and the Potency (CASKI) was “inactive”. The Potency (Es-2) was “inactive”, the Potency (HeLa) was “inactive” and the Potency (Hek293T [3]) was “inactive”. The Potency (JEG-3) was “inactive”, the Potency (OV90) was “inactive” and the Potency (PA-1) was “inactive”.
With `COc1c(C(CC(C)C)OC(C)=O)ccc(Oc2c(O)cc(C)cc2/C=C/C(C)=O)c1C(=O)O` (stereo not given) the max response (KB-3-1) was 3.96%, the max response (NIH3T3 [1]) was -18.3% and the Potency (HEK293T [2]) was “inactive”. For the same compound, the Potency (C33A) was “inactive”, the Potency (CAOV3) was “inactive” and the Potency (CASKI) was “inactive”. The Potency (Es-2) was “inactive”, the Potency (HeLa) was “inactive” and the Potency (Hek293T [3]) was “inactive”. The Potency (JEG-3) was “inactive”, the Potency (OV90) was “inactive” and the Potency (PA-1) was “inactive”.
In the case of `COC(=O)[C@]12C(=O)C(C)=C(O)[C@@]1(C)C(C)=CC1[C@@]34CC[C@@H](OC(C)=O)C(C)(C)C3[C@H](C[C@]12C)OC4=O` (stereo not given in full), the max response (KB-3-1) was 1.77%, the max response (NIH3T3 [1]) was 4.25% and the Potency (HEK293T [2]) was “inactive”. The Potency (C33A) was “inactive”, the Potency (CAOV3) was “inactive” and the Potency (CASKI) was “inactive”. The Potency (Es-2) was “inactive”, the Potency (HeLa) was “inactive” and the Potency (Hek293T [3]) was “inactive”. The Potency (JEG-3) was “inactive”, the Potency (OV90) was “inactive” and the Potency (PA-1) was “inactive”.
`CC(=O)O[C@H]1[C@H](Oc2ccccc2COC(=O)C2(O)C=CCCC2=O)O[C@H](CO)[C@@H](O)[C@@H]1O` (stereo not given in full) was tested, and the max response (KB-3-1) was 6.43%, the max response (NIH3T3 [1]) was 0.519% and the Potency (HEK293T [2]) was “inactive”. For the same compound, the Potency (C33A) was “inactive”, the Potency (CAOV3) was “inactive” and the Potency (CASKI) was “inactive”. For the same compound, the Potency (Es-2) was “inactive”, the Potency (HeLa) was “inactive” and the Potency (Hek293T [3]) was “inactive”. The Potency (JEG-3) was “inactive”, the Potency (OV90) was “inactive” and the Potency (PA-1) was “inactive”.
With `CO[C@@H]1CC[C@H](OC[C@]2(COC(=O)c3ccc(C)[nH]3)[C@H](OC(C)=O)CC[C@@]3(C)[C@@H]4CC=C(C)[C@@H](C5=C(O)C(=O)OC5O)[C@]4(C)CC[C@@H]32)O[C@H]1C` (stereo not given in full) the outcome (KB-3-1) was “inactive”, the max response (NIH3T3 [1]) was -6.06% and the Potency (HEK293T [2]) was “inactive”. For the same compound, the Potency (C33A) was “inactive”, the Potency (CAOV3) was “inactive” and the Potency (CASKI) was “inactive”. For the same compound, the Potency (Es-2) was “inactive”, the Potency (HeLa) was “inactive” and the Potency (Hek293T [3]) was “inactive”. The Potency (JEG-3) was “inactive”, the Potency (OV90) was “inactive” and the Potency (PA-1) was “inactive”.
With `COc1ccc(C[C@H](N)C(=O)N[C@H]2[C@@H](O)[C@H](n3cnc4c(N(C)C)ncnc43)O[C@@H]2CO)cc1` the Potency (KB-3-1) was 5.17 µM (active) and 517 nM (active), the Potency (NIH3T3 [1]) was 2310 nM (active) and the Potency (HEK293T [2]) was 1160 nM (active). For the same compound, the Potency (C33A) was 2820 nM (active), the Potency (CAOV3) was 1120 nM (active) and the Potency (CASKI) was 1580 nM (active). For the same compound, the Potency (Es-2) was 3160 nM (active), the Potency (HeLa) was 2000 nM (active) and the Potency (Hek293T [3]) was 2820 nM (active). For the same compound, the Potency (JEG-3) was 3980 nM (active), the Potency (OV90) was 3160 nM (active) and the Potency (PA-1) was 708 nM (active).
